# Screening results deposited in PubChem by several laboratories.
# In the library only some 2.8% were active in any assay of this set; here they are far more common.
# MITF TRPM1 inh: inhibitors of MITF-dependent TRPM1 promoter reporter, primary screen, cell-based, SK-MEL-5, single point, luciferase. SK-MEL-5 TRPM1 promoter luciferase, 24 h. inhibition, % at 12.5 µM. 330,000 tested, 0.83% active. AID 488899, 2010;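 active = mean inhibition across replicates of 60% or more, whatever share of single replicates reaches that level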
# CF NFkB inh: inhibitors of PAF-induced NF-kB signaling, primary screen, cell-based, GFP fluorescence, uHTS | KKLEB NF-kB-GFP reporter, GFP fluorescence overnight | inhibition, % at 5 µM | 360,000 tested, 0.86% active | AID 588850, 2011;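 active = at least 50% inhibition at 5 µM, scaled per plate between neutral and stimulator controls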;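 also: PAF is a Pseudomonas aeruginosa culture filtrate used as stimulus; plate controls were PAF-stimulated DMSO wells for no effect and unstimulated DMSO wells for full effect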
# Shn3 inh set2: reduction of Shn3 3'UTR firefly luciferase signal, primary screen, Schnurri-3 inhibitor project, cell-based, Clone20 osteoblasts, set 2; 360,000 tested, 0.52% active; AID 588674, 2011; inhibition, % at 12.5 µM; Clone20 osteoblast Shn3 3'UTR firefly luciferase, 24 h;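 active = mean inhibition of at least 75% with every replicate also reaching 75%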;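 also: 0% = median of neutral control wells and 100% = pilot-screen positive control compound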
# KKLEB tox: cytotoxicity in KKLEB CF airway cells, primary screen, cytotoxicity control for CF NF-kB inhibitor project, cell-based, uHTS, fluorescence assay plates | KKLEB CF airway cells viability, ATPlite luminescence, overnight; stronger effect = lower value; cells stimulated with P. aeruginosa culture filtrate | activity change (cytotoxicity), % at 5 µM | 360,000 tested, 0.36% active | AID 602141, 2011;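 active = corrected activity change at or below -50% at 5 µM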
# HIF-2a inh: HIF-2a reporter inhibitors, primary screen, luminescence, 786-0 RCC cells; 786-0 RCC cells HIF-2a reporter, luciferase luminescence, overnight; inhibition, % at 18.8 µM; 360,000 tested, 0.72% active; AID 624352, 2012;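 active = inhibition of the luminescence signal of 40% or more relative to plate controls, in a single-dose primary screen at 18.75 µM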
# Peg3 promoter: Peg3 promoter-driven luciferase inhibitors, primary screen, cell-based, HeLa, luciferase luminescence | HeLa PEG-Prom luciferase reporter, overnight | 360,000 tested, 1.7% active | AID 588405, 2011 | inhibition, % at 20 µM;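 active = inhibition of at least 50% at 20 µM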
# * hit, by the source's call; ? = inconclusive; nt = no result given.
SMILES,MITF TRPM1 inh,CF NFkB inh,Shn3 inh set2,KKLEB tox,HIF-2a inh,Peg3 promoter
C#CC[N+](C)(C)CCCCCCCCCCCC,72*,46,77,-43,39,87*
N=C1S/C(=C\c2ccc(-c3cccc(Cl)c3)o2)C(=O)N1c1nccs1,48,-59,?,12,1,104*
Cc1cccnc1NC(=O)CNC(=O)C12CC3CC(CC(C3)C1)C2,-14,-41,-19,-5,9,9
Cc1c(NC(=O)c2ccc(S(=O)(=O)Nc3ccccc3F)cc2)c(=O)n(-c2ccccc2)n1C,-15,15,-1,-9,7,5
CC1(C)CC(C(CCN(Cc2ccccc2)C(=O)c2ccco2)c2ccc(F)cc2)CCO1 (configuration not stated),-6,16,9,-9,-12,51*
Cc1ccc(S(=O)(=O)N(C)C)cc1NC(=O)c1cc(-c2ccncc2)nc2ccccc12,11,1,8,9,4,52*
CSc1ncnc2c1ncn2CCCNCc1ccc2c(c1)OCO2,nt,3,-9,-5,7,-12
O=C(/C=C/c1ccccc1)CCN1CCCCC1,11,-67,80,3,-6,105*
COc1ccc2[nH]c(=O)c(CN(Cc3cccs3)S(=O)(=O)c3c(C)ccc4nsnc34)cc2c1,8,97*,75,-21,1,59*
N#C/C(=N/Nc1ccc(OC(F)(F)F)cc1)C(N)=S,3,64*,-30,-48,-256,-169
COc1ccc(NC(=O)[C@@H](NC(N)=O)C(C)C)cc1Cl,1,-9,2,15,7,-27
N#CC(=C1C=CC(=NO)C(Cl)=C1)c1ccccc1,nt,50*,20,-6,-46,39
O=C(Cn1cc(C(=O)c2ccco2)c2ccccc21)Nc1ccccc1F,12,-16,89*,-8,11,16
O=C1CSC(c2ccc(Cl)cc2)N1Nc1nc(N2CCOCC2)nc(N2CCOCC2)n1 (configuration not stated),6,-5,4,1,21,20
COC(=O)c1cc(S(=O)(=O)Nc2cccc(OC)c2)cn1C,12,1,1,-2,9,52*
CC(Sc1ncnc2c1cnn2-c1ccccc1)C(=O)NCC1CCCO1 (configuration not stated),12,-2,-4,2,-54,-40
CCOC(=O)c1c(C)[nH]c2cc(Br)c(O)cc12,-22,-3,-16,9,-15,-191
C=CCNc1nc(N)c([N+](=O)[O-])c(Nc2ccccc2OC)n1,-2,41,3,-7,22,34
O=C1/C(=C/c2ccccc2)SC(=S)N1CC(=O)N1CCCCC1c1cccnc1 (configuration not stated),-49,34,16,-14,73*,59*
COc1ccc(/C=C2\COc3ccccc3C2=O)cc1OC,8,12,11,2,-10,95*
Cc1ccccc1N(C(=O)c1snc(C(N)=O)c1N)C(C(=O)NCc1ccccc1)c1ccc(O)cc1 (configuration not stated),6,15,25,3,21,49
COc1cc(C(=O)NC2CCCc3c2cnn3-c2ccccc2F)cc(OC)c1OC (configuration not stated),27,-10,89*,-1,11,13
COc1ccc(CN(C)C(C)C(=O)Nc2ccc(S(=O)(=O)N3CCCCC3)cc2)cc1F (configuration not stated),4,0,-1,3,-6,21
Cn1c(Oc2ccc(F)cc2)c(C=O)c2ccccc21,18,34,5,-15,22,9
CN(C)CCCNC(=O)c1ccc(-c2cc(O)c3ncccc3c2)cc1,-1,-13,45,16,-48,-6
SMILES,MITF TRPM1 inh,CF NFkB inh,Shn3 inh set2,KKLEB tox,HIF-2a inh,Peg3 promoter
O=C(Cn1cnc2scc(-c3cccc([N+](=O)[O-])c3)c2c1=O)NCc1ccco1,-5,-12,14,-2,8,10
CC(=NNC(=S)N1CC2CCC(CC2)C1)c1cccc(C)n1,44,-10,81*,8,-104,-12
[O-][N+](=Cc1ccccc1)CC1(O)CCCCC1,nt,-19,8,12,-24,1
CS(=O)(=O)c1ccc(C(=O)OCC(=O)NC(=O)C2COc3ccccc3O2)cc1[N+](=O)[O-] (configuration not stated),17,8,-42,24,1,8
COc1ccc(/C=C2\SC(=S)N(CCC(=O)NCCc3ccc(O)cc3)C2=O)cc1,6,7,-8,3,58*,102*
O=C(Nc1cccc(OCC(=O)N2CCOCC2)c1)c1cccc([N+](=O)[O-])c1,1,-16,-15,3,3,12
COc1ccccc1N1CCN(C(=O)Cn2ncc3c([nH]c4ccccc43)c2=O)CC1,-5,2,12,-3,14,7
COc1cccc(CNC(=O)C2=Cc3cccc(OC)c3OC2)c1,-1,18,11,-1,1,58*
O=[N+]([O-])c1ccc(-n2nnnc2-c2ccccc2)cc1,7,-4,3,-1,-2,13
O=C(COc1ccccc1-c1ccccc1)N/N=C/c1ccc2ccccc2c1,29,62*,13,-39,21,32
O=C1C(=O)N(c2nccs2)C(c2ccccc2)/C1=C(\O)c1ccc2c(c1)OCCO2 (configuration not stated),67*,37,7,-13,-54,18
Cc1cc(C)c(C(=O)C(C)OC(=O)Cn2cnc3c2c(=O)n(C)c(=O)n3C)cc1C (configuration not stated),5,1,-6,-5,4,7
O=C(CCS(=O)(=O)c1ccccc1)Nc1nc2ccc(F)cc2s1,14,46,23,-26,-42,61*
O=C(Nc1ccc(S(=O)(=O)N2CCOCC2)cc1)c1cc(-c2cc(Cl)ccc2O)n[nH]1,11,23,40,-44,-3,86*
COc1ccc(-c2cc(C#N)nc(Cl)n2)cc1,66*,1,8,-10,14,39
Cc1cccc(NC(=O)COC(=O)CSc2ccccc2)c1C,6,-6,9,2,10,-9
